The assay can be described thus: NCI Yeast Anticancer Drug Screen. Data for the mlh1 rad18 strain (AID 175). Particulars: S. cerevisiae mlh1 rad18 strain growth inhibition, stronger effect = higher value. As to the method:
Growth inhibition of yeast strains with defined genetic alterations is measured as a screen for potential anti-cancer activity. Selected strains with alterations in DNA damage repair or cell cycle control were exposed to compounds and growth inhibition was measured relative to vehicle treated controls. The strain used in this assay is mlh1 rad18

Where [1] appears, read: at 5.0 µM (retest, dose inferred, filed as 0.5).
[2] abbreviates: at 50.0 µM (retest, dose inferred, filed as 5.0).

Data on 14 molecules can be found in PubChem BioAssay (NCI).

Several values for one entry are separate records, joined by “and”; a condition that tells them apart may be missing. Equal entries are not always repeated. The panel holds about 79,000 compounds, 15% with a hit somewhere; the sample as a whole holds those more often. More than one record can exist for a structure, and the calls need not agree. Activity calls are given as the source filed them. Cut-off read from the data, not from the text of the source: active = growth inhibition above about 70%; inactive = the rest.

Consider `O=C1N=C2SC=C(NC(=S)Nc3ccccc3)N2NC12c1ccccc1-c1ccccc12`, for which the growth inhibition reads like this: under setting [1], -10% (inactive); under setting [2], 41% (inactive); (at 50.0 µM) 69.7% (inactive).

As to `CCCCC(CC)C(=O)[O][Sn]([CH2]CCC)([CH2]CCC)[O]C(=O)C(CC)CCCC` (configuration not stated), the growth inhibition is 58% (inactive) under setting [1], 98% (active) under setting [2] and 88.8% (active) (at 50.0 µM).

For `CN(C)CCOC1(Cc2ccc(Cl)cc2Cl)CCC(C(C)(C)C)CC1` (configuration not stated), the growth inhibition was 96% (active) and 68% (inactive) under setting [1]; 100% (active) and 99% (active) under setting [2]; 99.5% (active) and 99.4% (active) (at 50.0 µM).

With `COC(=O)/C=C(/CC(=O)OC)C(=O)OC`, the growth inhibition reads like this: under setting [1], 33% (inactive); under setting [2], 1% (inactive); (at 50.0 µM) 10.8% (inactive).

As for `NC1CCCCC1N.Nc1c(N=Nc2ccc(-c3ccc(N=Nc4cc(S(=O)(=O)[O-])c5ccccc5c4N)cc3)cc2)cc(S(=O)(=O)[O-])c2ccccc12.[OH3+].[OH3+].[Pt+4]`, the growth inhibition is 77% (active) under setting [1], 78% (active) under setting [2] and 85.2% (active) (at 50.0 µM).

On to `C=C1C(=O)OC2CC1C(OC(C)=O)C/C(C)=C/CC/C(C)=C\CCC2(C)O` (configuration not stated), for which the growth inhibition runs as follows: under setting [1], 60% (inactive) and 95% (active); under setting [2], 97% (active); (at 50.0 µM) 85.5% (active) and 86.8% (active).

Consider `CCOC(=O)C#Cc1ccc([N+](=O)[O-])cc1`, for which the growth inhibition runs as follows: under setting [1], -20% (inactive); under setting [2], 63% (inactive); (at 50.0 µM) 96.8% (active).

Turning to `Oc1ccc2c(c1)C(O)CCCC2` (configuration not stated), the growth inhibition reads like this: under setting [1], 87% (active); under setting [2], 99% (active); (at 50.0 µM) 86.8% (active).

With `CN(C)CCCCN1c2ccccc2Sc2ccc(N=[N+]=[N-])cc21`, the growth inhibition was 23% (inactive) under setting [1], 99% (active) under setting [2] and 91.5% (active) (at 50.0 µM).

`CCCOC(=O)C(F)C(Br)C(=O)OCCC` (configuration not stated): the growth inhibition is, setting by setting: under setting [1], 93% (active); under setting [2], 98% (active); (at 50.0 µM) 89% (active).

For `O=Cc1ccc2c(c1)C(=O)c1ccccc1C2=O`, the growth inhibition runs as follows: under setting [1], 10% (inactive); under setting [2], 61% (inactive); (at 50.0 µM) 67.8% (inactive).

As for `COc1ccc(/C=C/c2sc3ccccc3[n+]2CCCCI)cc1OC`, the growth inhibition is -9% (inactive) under setting [1], 46% (inactive) under setting [2] and 95.6% (active) (at 50.0 µM).

On to `COC1=C(N)C(=O)c2nc(-c3nc(C(=O)O)c(C)c(-c4ccc(OC)c(OC)c4O)c3N)ccc2C1=O`, for which the growth inhibition under setting [1] is 97% (active) and 99% (active); the growth inhibition under setting [2] is 97% (active) and 98% (active); the growth inhibition (at 50.0 µM) was 93% (active) and 92.5% (active).

Consider `C=C(Cl)COC(=O)Nc1cccc(Cl)c1`, for which the growth inhibition under setting [1] is -13% (inactive), the growth inhibition under setting [2] was 80% (active) and the growth inhibition (at 50.0 µM) was 82.5% (active).
